Source: PubChem BioAssay (National Center for Advancing Translational Sciences (NCATS))
p53 reactivation: re-activators of mutant p53. H1299 p53-A138V BP100-luciferase reporter, luminescence, 24 h. Potency, µM (titrated, usually from 92.2 µM), for the others: at the highest dose activity change, positive = activation, actives largely listed as activators. 0.063% of 320,000 active. AID 504706; further: potency means the concentration at half of the fitted maximal effect; % of control where 0% means no effect; nearly all actives have a fitted effect of over 45% in size
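p53-null H1299 cells stably carrying temperature-sensitive p53-A138V and a BP100-luciferase reporter were pinned with compounds (4-point, 1:5 series) and held 24 hrs at 37 deg C. Luminescence was read 10 min after detection reagent.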
TRPV1 PAM: potentiators of human vanilloid receptor 1 (TRPV1). AID 540277. potentiation, % at 8.33 µM. 0.02% of 320,000 active. TRPV1-expressing cells, Fluo-8 calcium influx, capsaicin EC20 potentiation; in the data active means potentiation above about 80%; inconclusive means between about 30% and that limit; further: 0% is about no effect
Target sequence (Q8NER1 whole entry, looked up): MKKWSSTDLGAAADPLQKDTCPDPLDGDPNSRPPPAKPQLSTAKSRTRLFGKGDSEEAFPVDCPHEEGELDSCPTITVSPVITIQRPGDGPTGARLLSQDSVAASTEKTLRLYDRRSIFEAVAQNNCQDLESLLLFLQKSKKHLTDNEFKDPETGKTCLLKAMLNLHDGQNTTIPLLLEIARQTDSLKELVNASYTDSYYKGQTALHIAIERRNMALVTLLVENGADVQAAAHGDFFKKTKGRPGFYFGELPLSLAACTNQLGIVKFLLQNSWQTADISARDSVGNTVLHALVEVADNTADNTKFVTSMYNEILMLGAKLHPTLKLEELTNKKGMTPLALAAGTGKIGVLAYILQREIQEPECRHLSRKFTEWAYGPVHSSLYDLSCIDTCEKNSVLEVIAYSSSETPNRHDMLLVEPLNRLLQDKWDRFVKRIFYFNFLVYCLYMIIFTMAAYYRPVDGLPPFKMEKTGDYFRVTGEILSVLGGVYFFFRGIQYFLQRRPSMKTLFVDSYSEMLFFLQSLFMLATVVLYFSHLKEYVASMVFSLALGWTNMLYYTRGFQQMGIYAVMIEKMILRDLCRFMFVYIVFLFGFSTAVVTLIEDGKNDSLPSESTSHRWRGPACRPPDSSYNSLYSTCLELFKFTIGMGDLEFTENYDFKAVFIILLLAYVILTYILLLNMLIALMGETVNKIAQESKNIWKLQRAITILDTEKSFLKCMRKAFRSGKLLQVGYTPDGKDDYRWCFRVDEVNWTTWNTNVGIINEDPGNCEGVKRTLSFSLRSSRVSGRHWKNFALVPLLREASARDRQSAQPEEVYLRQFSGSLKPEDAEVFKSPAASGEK
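Cells expressing TRPV1 were dye-loaded with Fluo-8 and read kinetically: 10 s baseline, 3 min after compound (agonist portion), then 2 min after EC20 capsaicin (allosteric enhancer portion). Calcium-bound dye fluorescence at 480/520 nm.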
KCNH2 WT inh: KCNH2 (human, wildtype) channel inhibition; Q12809; U2OS, BacMam KCNH2, thallium flux FluxOr; active compounds read low; activity change, % at 1.84 µM; 0.37% of 340,000 active;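 active means maximum activity change below -70%; inconclusive means maximum activity change between -70% and -50%; inactive means maximum activity change above -50%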; further: on the % scale 0 is the no-effect control and ±100 the full control effect
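U2OS cells transduced with wild-type KCNH2 virus are loaded with FluxOr dye for 45 min, and thallium flux is measured in kinetic reads before and after stimulation buffer. Rate constants are normalized to DMSO controls.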
ClpP mod: qHTS Assay for Activators of ClpP; ATP-dependent Clp protease proteolytic subunit (Bacillus subtilis (strain 168)), P80244; purified B. subtilis ClpP, FRET peptide cleavage, 20 min; Potency, µM (doses to about 57.5 µM), for the others: at the top dose activity change, negative = active; 1.9% of 340,000 active; active means well fitted falling curve with a large enough effect; inconclusive means small, poorly fitted or top-dose-only effect; inactive means no such curve, though single readings can be large or run the other way; further: potency means the concentration at half of the fitted maximal effect; the source files actives as falling curves though it sought activators and does not explain the sign; nearly all actives have a fitted effect of over 65% in size
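Buffer: 100 mM Tris/HCl pH8, 100 mM KCl, 0.05% low protease BSA, 2.5% glycerol, 0.01% Tween-20. ClpP 10 microg/mL final; 20 min RT; delta FRET normalized to ADEP and DMSO controls.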
KCNH2 3.1 inh: blocks the human KCNH2 3.1 channel isoform; U2OS KCNH2 3.1, thallium flux FluxOr; active compounds read low; activity change, % (tested at about 1.8 µM); 0.95% of 340,000 active;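 active means maximum activity change below -70%; inconclusive means maximum activity change from -70% to -50%; inactive means maximum activity change above -50%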;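 further: thallium influx rate constant from kinetic fluorescence after stimulation buffer; on the % scale 0 is the no-effect control and ±100 the full control effect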
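Thallium flux via FluxOr fluorescence (Red40 quencher, 45 min loading) in U2OS cells virally expressing the KCNH2 3.1 isoform (1.77 x 10^8 /mL virus, overnight at 37 C). Rate constants from 2-min kinetic reads post-stimulation, normalised to positive and negative controls.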
TRPV1 ag: agonists of human vanilloid receptor 1 (TRPV1); Q8NER1; TRPV1-expressing cells, Fluo-8 calcium influx, agonist mode; activation, % at 8.33 µM; 0.19% of 320,000 active; in the data active means activation above about 80%; inconclusive means between about 30% and that limit; further: 0% is about no effect
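TRPV1-expressing cells were cultured overnight at 35.5C and loaded with Fluo-8 calcium dye for 40 to 90 min at room temperature. After a 10 s baseline, compound was added and calcium influx was read kinetically for 3 min (ex 480/em 520 nm).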
ClpP validation: validation of B. subtilis ClpP protease hits (inhibitors); shares compounds with ClpP mod; Potency, µM (titrated, usually from 57.5 µM), for inactives: at the top dose activity change, negative = inhibition, most hits filed as inhibitors; 40% of 470 active; purified B. subtilis ClpP, FRET-FV substrate cleavage, 20 min; further: potency means the concentration at half of the fitted maximal effect; on the % scale 0 is the no-effect control and ±100 the full control effect; nearly all actives have a fitted effect of over 70% in size
* = called active by the depositor; ? = inconclusive; · = no result shown. Shown are actives, neighbours in structure and some others; about 2.6% of the full set was active somewhere. Unless noted, the call rests on the fitted dose curve; in most records, active means well fitted curve in the direction sought with a large enough effect; inconclusive means small, poorly fitted or top-dose-only effect, or another doubt; inactive means no such curve, though single readings can be large; an effect the other way counts as inactive or inconclusive.

SMILES	p53 reactivation	TRPV1 PAM	KCNH2 WT inh	ClpP mod	KCNH2 3.1 inh	TRPV1 ag	ClpP validation
COc1ccc(S(=O)(=O)NC(CC(=O)N2CCC3(CC2)OCCO3)c2ccco2)cc1 (centres undefined)	13%	5	-2	2.8µM*	-12	-9	-2%
Clc1ccc2c(c1)C(c1ccccc1Cl)=NCc1nnc(Br)n1-2	-23%	5	-5	1%	-3	13	·
COc1ccc(CC(=O)N2C[C@H]3C[C@@H](C2)c2cccc(=O)n2C3)cc1	10%	1	-1	-28%	0	-4	·
CCOC(=O)C(=O)NC1CCSC1=O (centres undefined)	-2%	-3	5	-2%	10	4	·
Cc1ccc(CNC(=O)c2ccc(Nc3nc4ccccc4n4nnnc34)cc2)cc1	·	·	·	130%	·	·	2.7µM*
CNc1ccc2oc(C[C@H]3O[C@@]4(CC[C@H]3C)O[C@H]([C@H](C)C(=O)c3ccc[nH]3)[C@H](C)C[C@H]4C)nc2c1C(=O)O	1%	-2	-16	5%	-4	?	27µM*
O=C(NCCc1ccc(Cl)cc1)c1ccc(Nc2nc3ccccc3n3nnnc23)cc1	·	·	·	119%	·	·	22µM*
CCCNC(=O)c1cnn2c(C)c(Cc3c(C)cc(C)cc3C)c(C)nc12	·	·	·	10µM*	·	·	-1%
